ABCB6 inh 2 – ABCB6 transporter inhibitors, primary screen, K562-ABCB6 cells, flow cytometry, MLPCN library | ATP-binding cassette sub-family B member 6 (Homo sapiens), Q9NP58 | K562-ABCB6 porphyrin accumulation, 1 h; stronger effect = lower value | fluorescence ratio to DMSO, % at 10 µM | 0.19% of 360,000 active;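 active = fluorescence ratio to DMSO below 75%, the collection mean minus 3 SD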;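 also: signal is porphyrin accumulated inside mitochondria; 100% equals median channel fluorescence of DMSO control wells; lower ratio means ABCB6 inhibition with less porphyrin fluorescence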
Target sequence (Q9NP58 whole entry, looked up): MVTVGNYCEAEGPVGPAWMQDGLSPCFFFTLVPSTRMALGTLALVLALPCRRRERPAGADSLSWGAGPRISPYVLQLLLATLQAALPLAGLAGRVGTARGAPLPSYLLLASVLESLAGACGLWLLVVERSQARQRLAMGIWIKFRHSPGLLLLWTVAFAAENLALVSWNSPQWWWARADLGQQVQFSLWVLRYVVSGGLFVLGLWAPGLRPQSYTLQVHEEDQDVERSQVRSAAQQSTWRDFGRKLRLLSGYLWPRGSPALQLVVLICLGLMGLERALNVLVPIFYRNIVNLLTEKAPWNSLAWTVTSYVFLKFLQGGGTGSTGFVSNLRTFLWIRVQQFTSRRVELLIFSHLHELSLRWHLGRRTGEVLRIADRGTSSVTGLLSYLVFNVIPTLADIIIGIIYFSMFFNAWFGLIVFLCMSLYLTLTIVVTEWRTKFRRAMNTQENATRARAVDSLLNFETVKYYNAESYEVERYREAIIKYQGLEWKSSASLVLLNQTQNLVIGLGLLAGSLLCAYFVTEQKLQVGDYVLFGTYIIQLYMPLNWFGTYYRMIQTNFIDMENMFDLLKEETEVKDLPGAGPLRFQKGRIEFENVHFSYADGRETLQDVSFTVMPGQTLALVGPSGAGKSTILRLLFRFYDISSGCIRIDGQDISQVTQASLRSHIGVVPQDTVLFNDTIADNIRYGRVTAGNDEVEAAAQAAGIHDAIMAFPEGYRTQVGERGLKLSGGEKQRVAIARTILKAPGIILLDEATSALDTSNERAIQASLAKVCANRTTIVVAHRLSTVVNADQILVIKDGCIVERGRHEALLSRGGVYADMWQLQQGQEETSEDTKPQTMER
H9c2 protect – cardioprotection against H2O2-induced cell death, primary screen, uHTS, H9c2 cells, ATPLite luminescence; AID 588492, 2011; 0.63% of 360,000 active; protection from H2O2 cell death, % at 20 µM; H9c2 cardiomyocytes, H2O2 injury protection, 2 h;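 active = compounds giving at least 50% protection of heart cells from peroxide-induced death in the single-dose screen, raw or plate-pattern-corrected value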;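 also: 0% = DMSO wells with peroxide and 100% = DMSO wells without peroxide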
Myeloid diff MLP – induction of myeloid progenitor differentiation, primary screen, cell-based, flow cytometry, MLPCN library. ER-HoxA9 myeloid progenitors, lysozyme-GFP differentiation. calls only at 10 µM. 1% of 360,000 active. AID 624256, 2012;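 active = normalized GFP-positive differentiation at or above the plate's own cutoff, the solvent-only control mean plus 3 SD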;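 also: cells exposed to compound for four days before flow analysis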
iPSC survival up – enhancers of single-cell hiPSC survival, primary screen, ATPlite luminescence | 100% = ROCK inhibitor wells, 0% = DMSO | survival enhancement, % at 20 µM | 0.044% of 360,000 active; in the data active = survival enhancement above about 18%;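 also: cells exposed to compounds for 16 hours before the ATP read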
MIN6 prolif-1 – inducers of MIN6 beta-cell proliferation, primary screen, ATP luminescence, uHTS. AID 2380, 2010. proliferation, % at 10 µM. MIN6 cells proliferation, ATPlite luminescence, 48 h; cells starved in 0.2% serum; 100% = growth in 10% serum. 0.29% of 330,000 active;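 active = compounds whose signal lies at least 3.5 SD above the mean of all wells on their plate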;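 also: 0% = DMSO-treated cells in low-serum medium and 100% = 10% serum control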
MIN6 prolif-2 – inducers of beta-cell proliferation in MIN6, confirmation, MIN6 cells, mouse | shares compounds with MIN6 prolif-1 | ATPlite luminescence, 48 h; cells kept in 0.2% serum; scaled between 0.2% and 10% serum | proliferation increase, % at 50 µM | 920 tested, under 10 active | AID 463095, 2010;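 active = proliferation increase above 40% at any of the four tested concentrations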
ABCB6 inh CP1 – ABCB6 transporter inhibitors, confirmation, K562-ABCB6 cells, flow cytometry, cherry pick 1; shares compounds with ABCB6 inh 2; K562-ABCB6 porphyrin accumulation, 1 h; stronger effect = lower value; ratio response (% of DMSO), % at 10 µM; 700 tested, under 10 active; AID 602430, 2012;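 active = repeat-averaged ratio response below 75% of DMSO, the collection mean minus 3 SD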;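 also: median porphyrin fluorescence at 575 nm with 488 nm excitation from mitochondria; lower ratio means less porphyrin signal so ABCB6 inhibition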
Myeloid diff CP1 – inducers of myeloid progenitor differentiation, confirmation, cell-based, GFP/Mac1 flow cytometry, cherry pick 01; shares compounds with Myeloid diff MLP; ER-HoxA9 myeloid progenitors, GFP/Mac1 double-positive flow; calls only; 2% of 2,300 active; AID 651706, 2012;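 active = share of green or green-and-red cells above 9 and 9% in run 1 or 4 and 3% in run 2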
GFP autofluor – counter-screen for myeloid differentiation promoters: compound fluorescence. shares compounds with Myeloid diff MLP. ER-HoxA9 myeloid progenitors, no estrogen, GFP autofluorescence flow cytometry; vehicle wells 0%, positive control 100%. fluorescence response, % (test concentration not listed). 7.4% of 2,300 active;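 active = over 5% cells positive for green fluorescent reporter, or over 2% positive for both it and APC stain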;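 also: range taken on the double positive population between DMSO and positive control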
* = called active by the depositor; i = inactive; nt = no result shown. In the library only some 2.2% were active in any assay of this set; here they are far more common.

SMILES	ABCB6 inh 2	H9c2 protect	Myeloid diff MLP	iPSC survival up	MIN6 prolif-1	MIN6 prolif-2	others
Cc1nc(NC(=O)c2ccc3c(c2)OCO3)ccc1Br	94	-8	i	-2	-1	nt
Cc1c(C(=O)N2CCCC2)sc(NC(=O)c2ccc(Cl)cc2)c1C#N	103	-16	i	0	-3	nt
Cc1cccn2c(=O)c3cc(C(=O)NCCc4ccccc4)sc3nc12	100	12	i	3	7.4*	0
Cc1ccc(-c2nn3c(C)nnc3s2)cc1NC(=O)COc1ccc(Cl)cc1	100	50*	i	-2	10.0*	-2
CCOc1ccc(C(=O)COC(=O)CC)cc1	101	-3	i	-1	-1	nt
Cc1ccc(S(=O)(=O)N2CCC3(CC2)OCCN3S(=O)(=O)c2cccs2)cc1	103	-6	i	4	0	nt
COc1ccc(S(=O)(=O)N2CCC3(CC2)OCCN3S(=O)(=O)c2cccs2)cc1	98	-12	i	0	13*	-2
CC(=O)Nc1ccc(-c2ccnc3c2CC(C)(C(=O)Nc2cccc(Oc4ccccc4)c2)O3)cc1 (configuration not stated)	95	8	i	-3	nt	nt	ABCB6 inh CP1=101
COc1ccc(NC(C)=O)cc1S(=O)(=O)Nc1ccc2c(c1)OCCO2	101	-9	i	-1	7.9*	-3
CCN(CC)CCNc1nc2c(c(=O)n(C)c(=O)n2C)n1C/C=C(/C)Cl	73*	6	i	1	-1	nt	ABCB6 inh CP1=100
CC(C)C[C@@H](CNCC(=O)[C@H](Cc1c[nH]c2ccccc12)NC(=O)c1[nH]cnc1C(=O)N[C@H](CN)CC(C)C)NC(=O)c1nc[nH]c1C(=O)N[C@@H](CC(=O)O)C(=O)O	97	3	i	-1	nt	nt
CCC(=O)N1CCc2cc(S(=O)(=O)CCC(=O)Nc3cccc(F)c3)ccc21	88	-4	i	4	8.9*	-5
CCOC(=O)CSc1nnc(-c2ccco2)n1-c1ccc(C)cc1	97	3	i	3	2	nt
CCC(=O)N1CCc2cc(S(=O)(=O)CCC(=O)Nc3ccc(F)c(F)c3)ccc21	85	-3	i	-1	-3	nt
CC(C)c1nc2oc3c(NCc4ccccn4)ncnc3c2c2c1COC(C)(C)C2	95	12	i	0	7.4*	0
CCCCNC(=O)CSc1nc(O)cc(=O)n1C1CCCC1	105	22	i	0	-2	nt
Cc1noc(C)c1COc1ccccc1C(=O)Nc1cccc(S(=O)(=O)N(C)C)c1	97	5	i	0	14*	-2
O=C1C2C3C=CC(C4CC34)C2C(=O)N1c1cc(Cl)ccn1 (configuration not stated)	95	6	i	-1	-2	nt
CCCOc1ccc(C(=O)Nc2cc(-c3nn4c(C)nnc4s3)ccc2C)cc1	97	4	i	4	-2	nt
CCCCOc1c(Cl)cc(C(=O)N2CCN(CC(=O)N3CCCC3)CC2)cc1OCC	98	0	i	3	-3	nt
COc1ccccc1N(C(=O)c1snc(C(N)=O)c1N)C(C(=O)NC1CCCCC1)c1cccc(OC)c1OC (configuration not stated)	101	-4	nt	0	25*	-6
CCN1C(=O)N[C@@H](c2cccc(C(F)(F)F)c2)[C@H](C(=O)OC)[C@H]1C	99	0	i	0	0	nt
CCN(CC)S(=O)(=O)c1ccc2c3c(cccc13)C(=O)N2	99	-14	i	0	11*	0
COC(=O)CSc1nnc(-c2ccco2)n1-c1ccc(C)cc1	90	11	i	3	7.4*	2
O=S(=O)(c1ccc(Oc2ccc(F)c(Cl)c2)nc1)N1CCOCC1	98	-4	i	0	13*	-2
SMILES	ABCB6 inh 2	H9c2 protect	Myeloid diff MLP	iPSC survival up	MIN6 prolif-1	MIN6 prolif-2	others
COc1cccc(-c2cnc(C(O)c3cc(Cl)cc(Cl)c3)[nH]2)c1 (configuration not stated)	100	-10	i	0	nt	nt
COc1ccccc1N(C(=O)c1ccco1)C(C(=O)NC1CCCC1)c1cccs1 (configuration not stated)	93	1	nt	0	0.0*	-1
COC(=O)c1ccc(OC)c(OC2CCCC2)c1	97	13	i	0	6.6*	3	Myeloid diff CP1=i;GFP autofluor=0
COc1ccc(-c2cnc3c(NC(C)=O)cc(-c4ccc(C(=O)N5CCOCC5)cc4)cn23)cc1OC	95	43	i	-2	nt	nt
CCOc1ccc(/C(O)=C2/C(=O)C(=O)N(c3ccccn3)C2c2ccc(C)cc2)c(C)c1 (configuration not stated)	91	0	i	-1	-2	nt
CC(C)c1nc(CN2CCCCC2)cc(=O)[nH]1	102	4	i	-1	8.9*	0
O=C(Nc1cnccn1)Nc1ccccc1F	99	4	i	0	3	nt
Cc1ccc(C(c2sc3ncnn3c2O)N2CCC(C)CC2)cc1 (configuration not stated)	107	9	i	-2	12*	-2
CCc1nn(C(CC)C(=O)NCc2cccc(OC)c2OC)c(=O)c2cc3occc3n12 (configuration not stated)	94	-4	i	0	14*	-6
Cc1ccc(OCC(=O)Nc2ccncc2)cc1C	74*	-10	i	3	nt	nt	ABCB6 inh CP1=99
CN(C)c1ccc(-c2ccnc3c2CC(C)(C(=O)Nc2ccc(Cl)cc2)O3)cc1 (configuration not stated)	94	-10	i	-2	nt	nt
COc1ccccc1C(=O)Nc1sc(C(=O)N2CCCC2)c(C)c1C#N	99	0	i	0	8.8*	10
CCN(c1cccc(C)c1)S(=O)(=O)c1ccc2c3c(cccc13)C(=O)N2	89	-11	i	1	-1	nt

Screening data: PubChem, several laboratories
